# Bioassay records from PubChem.
# mHTT CaM bind: inhibitors of human mutant huntingtin-calmodulin interaction; P42858; AlphaScreen His-mHTT/GST-CaM binding, luminescence; inhibition, % at 15 µM; 190,000 tested, 3.6% active; AID 1671202;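 further: 0% = both proteins with DMSO and 100% = one protein alone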
# Pf apPOL inh: Pf-apPOL DNA polymerase inhibition; Recombinant Pf-apPOL, molecular beacon fluorescence, 1.5 h; inhibition, % at 10 µM; 210,000 tested, 0.25% active; AID 1794808
# An asterisk follows results filed as active; / = not tested or not shown; + = active, no number; ! = repeats disagree. This is a sample that favours compounds with a hit; in the whole collection about 3.6% have one here. No stated cut-off is given here; in the data, active means inhibition above about 50%; inactive means the rest.
SMILES,mHTT CaM bind,Pf apPOL inh
CC1=C(C(=O)Nc2ccccn2)C(c2ccc(F)cc2)C2=C(CCCC2=O)N1 (stereo unspecified),0,2
COc1cc(OC)c2c(c1C(CCN1CCCC(C)C1)c1ccc(N(C)C)cc1)OC(=O)CC2c1ccc(N(C)C)cc1 (stereo unspecified),100*,-4
CCOc1ccc(C(=O)N2CCC3(CC2)NC(=O)c2cc(C)ccc2N3CC)cc1,6,2
CC(=O)N1CC(=O)NC(=Cc2cccnc2)C1=O,/,52*
Cc1cccc2sc(NC(=O)CN(C)S(=O)(=O)c3ccc(Br)s3)nc12,92*,1
O=C(O)C1Nc2c(O)ccc(Br)c2C2C=CCC12 (stereo unspecified),100*,-2
CCc1nc(-n2cccc2)sc1C(=O)Nc1ccccc1,-3,-7
C/C(=N/Nc1nnc(C)c(=O)[nH]1)C(=O)O,+,/
Cc1ccc(C(=O)N2N=C(c3ccc(Br)cc3)CC2c2ccco2)cc1 (stereo unspecified),78*,-3
FC(F)Oc1ccccc1C=Nc1ccc(Cl)cc1,/,-8
COc1ccc(OC)c(NC(=O)c2c(NC(=O)CCC(=O)O)sc3c2CCCCC3)c1,54*,-8
Cc1ccc(-c2ncc(C(=O)N3CCN(C)CC3)c(-c3ccncc3)n2)cc1,14,-6
Cc1nc(Nc2ccc(F)cn2)sc1C(=O)N1CCN(C2CCCCC2)CC1,26,0
CC(C)(O)C#Cc1ccc(N2C(c3ccsc3)=Cc3ccc(F)cc3C2c2c[nH]c3ccc(C#N)cc23)cc1 (stereo unspecified),-7,-4
COc1ccccc1CN1CCc2nc(Nc3ccc4c(c3)OCCO4)ncc2C1,33,-3
Cc1cccc(NC(=O)NCc2ccc3c(c2)cc(C)n3C)c1,50*,-30
Cc1ccc(O)c2nc(/C=C/c3ccccc3N)ccc12,53*,0
COc1ccc2cc(C(=O)NC(C)=O)c(=Nc3ccc(C(F)(F)F)cc3)oc2c1,3,66*
O=C(CCN1CCCC1)Nc1cccc(Br)c1,-4,-3
CC(C)C(=O)Nc1ccc(N2CCCN(Cc3ccc(F)cc3F)C2=O)cc1,9,-8
Cc1cc(C)cc(NC(=O)Cn2[nH]c3c(cnc4ccc(Cl)cc43)c2=O)c1,13,0
CCOc1cc(C=O)c(Br)cc1OCc1ccccc1,-5,6
CCCNC(=O)C(=O)NCC1CCN(C)CC1,-8,-9
COc1ccc(Nc2nc(-c3cccc([N+](=O)[O-])c3)cs2)cc1,84*,2
Cc1c(C)n(CC(O)CNC2CCCCC2)c2ccccc12 (stereo unspecified),3,0
SMILES,mHTT CaM bind,Pf apPOL inh
CSc1sc(SC)c(C[n+]2ccccc2)c1C[n+]1ccccc1,4,-2
CC1CC(OCC(O)CN2CCC(CN3C(=O)c4cccc5cccc(c45)C3=O)CC2)CC(C)(C)C1 (stereo unspecified),37,77*
O=C1CCCC2=C1C(c1ccco1)C1=C(N2)c2ccccc2C1=O (stereo unspecified),26,-2
CCC1CCCCN1C(=O)c1ccc2ncc3c(=O)n(-c4ccccc4)[nH]c3c2c1 (stereo unspecified),66*,0
NC(N)=Nc1nc(-c2ccc(O)c(O)c2)cs1,61*,-6
CN(CC(=O)Nc1cccc(C(F)(F)F)c1)S(=O)(=O)c1ccc(Br)s1,-17,-5
Cc1cc(Br)cc2c1=NC(=O)C=2c1sc(Nc2ccc(F)cc2)nc1O,17,-5
COc1ccc(OC)c(/C=C(\C#N)c2[nH]nc(N)c2C#N)c1,61*,-64
Cc1ccc2ccc3ccc(C)nc3c2n1,1,/
COCCCNC(=O)c1ccc2nc(-c3cccs3)c(-c3cccs3)nc2c1,-3,1
O=C(CCc1cc2ccccc2[nH]c1=O)N1CCSCC1,100*,-6
COc1ccc(OC)c(CNc2ccc([N+](=O)[O-])cc2C)c1,51*,5
CCN(CC)CCNC1CCCc2c1[nH]c1ccc(C)cc21 (stereo unspecified),19,-2
CC(C)c1cc(C2CCCN2C(=O)c2ccn(C)n2)no1 (stereo unspecified),-1,-1
O=C(NCCCn1nc(-c2ccc(F)cc2)ccc1=O)c1cccc(-n2cnnn2)c1,-13,-10
COc1ccccc1N1CCN(C(C)C(=O)Nc2ccc(F)cc2)CC1 (stereo unspecified),8,-3
OC(CN1CCOCC1)Cn1c2ccc(Br)cc2c2cc(Br)ccc21 (stereo unspecified),91*,-14
O=C(CSc1nnc(-c2ccco2)c(-c2ccco2)n1)Nc1ccc(C(=O)O)cc1,29,4
COc1ccc(Br)cc1CN(CCc1ccc2c(c1)OCO2)Cc1cccnc1,57*,-10
COc1ccc(CCNC(=O)CCC(=O)N2CC3CCCN3c3ccccc32)cc1OC (stereo unspecified),26,-5
Cc1ccc(C(=O)Nc2nnc3ccccn23)cc1,24,-8
CCN1C(=O)c2cccc3c(NC(=O)c4ccccc4[N+](=O)[O-])ccc1c23,2,1
COc1ccc(-c2csc(Nc3ccc(NC(C)=O)cc3)n2)cc1OC,49,-1
COc1ccc(C(C)=NNc2c([N+](=O)[O-])cc(C(F)(F)F)cc2[N+](=O)[O-])cc1CC#N,/,1
CC(NC(=O)c1nc(N2CCCC2)c2oc3ccccc3c2n1)c1ccccc1 (stereo unspecified),18,4
SMILES,mHTT CaM bind,Pf apPOL inh
CCOc1cccc(C2CC(c3ccc(C)cc3)=NC3(CCN(C)CC3)N2)c1O (stereo unspecified),4,1
O=C(NCCc1c[nH]c2ccccc12)C1CCN(c2ccncc2)CC1,14,-2
Cn1nc(C(=O)N2CC3CC(NC(=O)c4cccnc4)C2C3)c2ccccc21 (stereo unspecified),-3,0
O=[N+]([O-])c1cc(Cl)c2cccnc2c1O,100*,-1
Cc1ccc(C(=O)N2CCC(CCNS(=O)(=O)c3cccc(F)c3)CC2)cc1,29,15
O=C(CN1CCN(C(=O)c2cc(-c3ccco3)[nH]n2)CC1)c1ccco1,60*,73*
O=C(NCCc1ccccc1)N1CCC2(CC1)Nc1cc(F)ccc1-n1cccc12,56*,-4
Cn1nc(C(C)(C)C)cc1C(=O)Nc1ccc(S(N)(=O)=O)cc1,/,0
COc1ccc(N2CCN(CC(O)COc3ccc(C)c(C)c3)CC2)cc1 (stereo unspecified),36,0
CS(=O)(=O)N1CCN(C(=O)c2ccc(N3CCCC3)nn2)CC1,-2,-6
COc1ccc(-c2csc(Nc3ccccc3)[n+]2CC(O)c2ccc([N+](=O)[O-])cc2)cc1 (stereo unspecified),66*,1
CCOC(=O)C1CCN(CC(O)COc2ccc(C34CC5CC(CC(C5)C3)C4)cc2)CC1 (stereo unspecified),30,-2
CCC(=O)N1CCN(c2nc3c(s2)CC(C(=O)Nc2ccc(C)c(C)c2)CC3)CC1 (stereo unspecified),9,-4
O=C(Nc1ccc(O)c(-c2nc3ccccc3s2)c1)c1ccccc1F,-1,-4
COc1ccccc1NC(=O)c1c(NC(=O)c2ccccc2Cl)sc2c1CCCC2,-7,-3
Cc1ccc(CCNC(=O)CN(C)S(=O)(=O)c2ccc3[nH]c4c(c3c2)CCCC4)cc1,59*,-3
CCCCc1ccc(NC(=O)c2cnc3n(c2=O)CCS3)cc1,6,1
